# Compound activity: PubChem BioAssay, Sanford-Burnham Center for Chemical Genomics
# CYP2C19 inhib: inhibitors of human CYP2C19; P33261; CYP2C19 Supersomes, luciferin-H EGE luminescence, 30 min; inhibition, % at 5 µM; hit rate 21% among 96,000;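 active = CYP2C19 inhibition above a set limit at 5 µM in the primary screen, cut at about 50% in these data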
# Target sequence (P33261 whole entry, looked up): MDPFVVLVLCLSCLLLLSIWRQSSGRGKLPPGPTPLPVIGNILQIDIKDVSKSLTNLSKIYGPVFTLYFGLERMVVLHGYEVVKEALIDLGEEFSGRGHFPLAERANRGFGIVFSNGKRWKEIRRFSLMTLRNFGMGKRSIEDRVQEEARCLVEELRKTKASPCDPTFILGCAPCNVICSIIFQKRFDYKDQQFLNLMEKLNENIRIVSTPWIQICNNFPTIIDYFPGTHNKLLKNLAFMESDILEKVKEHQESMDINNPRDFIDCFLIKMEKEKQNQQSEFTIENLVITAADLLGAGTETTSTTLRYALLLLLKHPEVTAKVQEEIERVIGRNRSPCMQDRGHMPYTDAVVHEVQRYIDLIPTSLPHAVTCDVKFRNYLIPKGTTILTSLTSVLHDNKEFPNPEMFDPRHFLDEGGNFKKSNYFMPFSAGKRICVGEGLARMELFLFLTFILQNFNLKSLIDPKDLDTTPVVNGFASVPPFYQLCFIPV
# CYP2C9 inhib: blocks human cytochrome P450 2C9 | P11712 | CYP2C9 Supersomes, luciferin-H conversion, luminescence | inhibition, % at 5 µM | hit rate 20% among 96,000;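 active = blocking of liver enzyme CYP2C9 beyond about 50% at 5 µM, limit read from the data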
# PTK2B oligo ant: blocks oligomerization of human Pyk2 in cells | AID 1347419 | hit rate 0.83% among 99,000 | Q14289 | Q293 cells, Pyk2 FERM NanoBiT luminescence; stronger effect = lower value | z-score (the deposit names both 25 µM and 10 µM);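 active = Z-score of -3 or lower, scaled per plate to the spread of control and sample wells; inactive = z-score above -3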;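 note: negative z-score means lost luminescence so less FERM oligomerization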
# CYP2C19 activ: cytochrome P450 2C19 (human) activation | P33261 | recombinant CYP2C19, luciferin-H EGE luminescence; stronger effect = higher value; 0 = fully inhibited enzyme, 1 = untreated enzyme | activation factor at 5 µM | 96,000 tested, under 10 active;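 active = activation factor of at least 2 at 5 µM in the primary screen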
# CYP2C9 activ: increases human cytochrome P450 2C9 activity; P11712; recombinant CYP2C9, luciferin-H conversion, luminescence; stronger effect = higher value; factor 1 = untreated enzyme, 0 = blocked; activation factor at 5 µM; hit rate 1.4% among 96,000;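 active = activation factor of 2 or more for CYP2C9 at a 5 µM dose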
# A number is an active result; n = inactive; x = not tested or not shown. An excerpt weighted towards active compounds, which were near 28% of everything screened.
SMILES,CYP2C19 inhib,CYP2C9 inhib,PTK2B oligo ant,CYP2C19 activ,CYP2C9 activ
COC(=O)C(NC(C)=O)(Nc1nc2ccc(C)cc2s1)C(F)(F)F (stereo not drawn),75,78,n,n,n
CCOC(=O)c1ccc2c(c1)nc(SCC(=O)N1CCCCC1)n2CC,77.5,87.7,n,n,n
COc1ccc(CCCc2nnc(SCC(=O)Nc3ncc(C)s3)o2)cc1,n,n,n,n,n
COc1ccc(S(=O)(=O)N2CCc3ccccc32)cc1C(=O)OCc1nnc(-c2ccccc2)o1,88,99,n,n,n
C#CCOC(=O)c1ccc(-n2cncn2)nc1,82,n,n,n,n
CSC1=C(C#N)C(c2ccccc2Cl)C2=C(CCCC2=O)N1 (stereo not drawn),n,n,x,n,n
O=C(CSc1nnc(-c2ccco2)o1)N1CCOCC1,n,n,n,n,n
COc1ccc(Cl)cc1CSc1n[nH]c(C)n1,88,n,n,n,n
Cc1ccccc1-c1cc(-c2ccccc2O)n[nH]1,92.7,96.1,n,n,n
COc1ccc2nc(NC(=O)CSC3=NCCS3)sc2c1,64,n,n,n,n
O=C(CO/N=C/c1cccc([N+](=O)[O-])c1)Nc1ccc2ccccc2c1,n,88,n,n,n
COC(=O)c1cc(NC(=O)Nc2cc(OC)ccc2OC)cc(C(=O)OC)c1,n,51.1,n,n,n
COc1ccc(-n2c(Cc3cccn3C)nnc2SCC(=O)Nc2ccccc2F)cc1,n,n,x,n,n
Cn1c(=O)[nH]c(=O)c2c1nc(N(CCO)Cc1ccccc1)n2CCCc1ccccc1,n,65.0,x,n,n
O=C(CSc1nnc(-c2c[nH]c3ccccc23)o1)N1c2ccccc2CCc2ccccc21,78.8,92.4,n,n,n
COc1ccc(-c2noc(CN3CCC(Cc4ccccc4)CC3)n2)cc1,66,71,n,n,n
Cc1cc2oc(=O)cc(CN3CCC(C)CC3)c2cc1Cl,85.2,n,n,n,n
COc1ccc(C(C)=O)c2c(O)cccc12,87,n,n,n,n
CC(C)CCn1c(SCc2ccc(Cl)cc2)nc2c1c(=O)[nH]c(=O)n2C,51.4,78.8,n,n,n
CCN(CC)CCCN1C(=O)C(=O)/C(=C(/O)c2ccc(OC)c(Cl)c2)C1c1ccco1 (stereo not drawn),n,n,x,n,n
COc1ccccc1NC(=O)N1CCN(c2cccc(C(F)(F)F)c2)CC1,84.7,n,n,n,2.1
COc1ccccc1CN(Cc1cc2cc(C)ccc2[nH]c1=O)Cc1nnnn1CC1CCCO1 (stereo not drawn),n,56,n,n,n
COc1ccc(NC(=O)Nc2cc(C)ccc2OC)cc1,94.9,n,n,n,n
CCOc1ccc(C(=S)N2CCOCC2)cc1OCC,n,n,n,n,n
COc1ccc(C(=O)NCCC(C)C)cc1S(=O)(=O)N1CCOCC1,n,n,n,n,n
SMILES,CYP2C19 inhib,CYP2C9 inhib,PTK2B oligo ant,CYP2C19 activ,CYP2C9 activ
CC1(C(=O)NC2CCCC2)CCC(=O)N1Cc1ccccc1Cl (stereo not drawn),n,n,n,n,2.3
Cc1nnc(SCC(=O)c2c(N)n(C)c(=O)n(C)c2=O)[nH]c1=O,n,n,n,n,n
Nc1nnc(SCc2ccc(Cl)cc2)s1,x,x,n,x,x
O=c1nc2scc(-c3ccccc3)n2c2ccccc12,n,n,n,n,n
O=C(COc1ccc(Br)cc1)NCc1ccccn1,64.9,n,n,n,n
COc1cc(/C=N/NC(=O)CCc2ccccc2)ccc1O,n,n,n,n,n
Cc1cc(Cl)ccc1N(CC(=O)N=Nc1c(O)[nH]c2ccccc12)S(C)(=O)=O,76,53,n,n,n
CCCCNC(=O)C1CC(=O)N(c2ccc(OC)cc2)C1c1ccc(OC)cc1 (stereo not drawn),n,n,n,n,n
COCCn1c(SCc2c(F)cccc2Cl)nc2c1c(=O)[nH]c(=O)n2C,n,n,n,n,n
O=C(CN1CCOCC1)Nc1scc(-c2ccccc2)c1C(=O)N1CCOCC1,n,n,n,n,n
COc1ccc(C2c3ccc4ccccc4c3Oc3ncn(CCN4CCOCC4)c(=N)c32)cc1 (stereo not drawn),n,n,n,n,n
CC(C)C(NC(=O)OCc1ccccc1)C(=O)OCC(=O)NCc1ccco1 (stereo not drawn),n,n,n,n,n
O=C(Cc1ccc(Nc2nc3ccc(Br)cc3[nH]2)cc1)NCCc1cccs1,67,94,x,n,n
CCCCN(C)C/C(O)=C(\C#N)c1nc(-c2ccccc2)cs1,n,n,n,n,n
